The source of these data is PubChem BioAssay (NCI).

The structures appear in SMILES notation. The panel holds about 83,000 compounds, 20% with a hit somewhere; the sample as a whole holds those more often.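 Method: cells in 96-well plates; compound added at one concentration; 48 h incubation; percent growth measured; values under 10 scored active.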 A number with no mark means an inactive call. Active and inactive are the calls of the source.

In the experiment the test system is NCI-H460 lung. Nature of the experiment: NCI-60 one-dose screen, 48 h (100 = growth as untreated, 0 = no growth, -100 = all killed). The note with it: 10 µM unless noted. The procedure:
Growth inhibition of the NCI-H460 human Non-Small Cell Lung tumor cell line is measured as a screen for anti-cancer activity. Cells are grown in 96 well plates and exposed to the test compound for 48 hours. Compounds are tested at a single concentration, which is 10^-5 M for most compounds. The reported endpoint is percent growth (GI% or GIPRCNT), where numbers from 0 - 100% represent growth inhibition, and numbers from -100% - 0 represent cell death. For example, a value of 40 represents 60% growth inhibition. A value of 0 means no net growth occurred over the course of the experiment. A value of -40 indicates 40% of cells at the beginning of the experiment died by the end of the experiment. A value of -100 means all cells are dead at the end of the experiment.
NCI-60 Human Tumor Cell Lines Screen was performed using the standard one-dose NCI protocol, which is described in more detail at https://dtp.cancer.gov/discovery_development/nci-60/default.htm.
Compounds with GIPRCNT values below 10 were considered active. Activity score was based on GIPRCNT using the following formula: […]
Score is 0 for GIPRCNT values of 100 or above, 50 for GIPRCNT values of 0, and 100 for GIPRCNT values of -100.
For the compound `CCOC(=O)NC1=NCC(C)(C)S1`, the growth is 101%.
The same measure for `CCOc1nc(-c2ccccc2)cc2c(O)c(C(=O)N/N=C/c3ccccc3O)[nH]c(=O)c12`: 107%.
With `O=C(NCCNCCO)c1cc([N+](=O)[O-])cc([N+](=O)[O-])c1O`, the growth was 104%.
Take `N=C(N)c1ccc(-c2ccc(-c3ccc(F)cc3)s2)cc1`: the growth was -88.9% (active).
The same measure for `COc1cc(-c2nc3c(c(C)nc4c3nnn4-c3ccccc3)c(=O)o2)cc(OC)c1OC`: 115%.
The result for `O=C(NC(=S)NNC(=S)NNc1ccccc1)c1ccccc1` reads 13.2%.
The result for `CCOC(=O)NNc1[nH]c(-c2ccc(OC)cc2)cc1C#N` reads 99.1%.
For the compound `CC(C)CCCCCOC(=O)c1ccccc1SSc1ccccc1C(=O)OCCCCCC(C)C`, the growth is 108%.
The result for `O=C(/C=C\c1ccccc1Cl)c1ccccc1` reads 95.4%; that for `O=C1/C(=C\c2cn(-c3nc(N4CCOCC4)nc(N4CCOCC4)n3)c3ccccc23)c2ccccc2N1c1c(Cl)cccc1Cl`, 40.8%.
The same measure for `CC(=O)Nc1ccc(CC#N)cc1Br`: 101%; for `CCOC(=O)c1c2c(cn1Cc1ccccc1)-c1oncc1CC2`: 112%.
Take `COc1ccc(-c2cn3ccnc3c(-c3ccc4ncn(C5CCCCC5)c4c3)n2)cc1`: the growth is 8.91% (active).
The result for `CC(=N\N=C(N)N)/C(=N/N=C(N)N)c1ccccc1` reads 93.3%; that for `O=C1c2ccccc2CCc2ccccc21`, 108%.
The result for `BrCCCOc1ccc(Oc2ccc(OCCCBr)cc2)cc1` reads 105%.
The same measure for `COC(=O)c1c[n+]([O-])ccc1OC`: 107%; for `CCc1ccc(C(=Nc2ccc(N(C)C(=O)CN3CCN(C)CC3)cc2)c2c(O)[nH]c3ccc(C(=O)OC)cc23)cc1`: -74.5% (active).
With `O=C(NCCO)C(F)(F)F`, the growth is 109%.
In the case of `CC(=O)/C(=C/c1ccc(-c2ccccc2)cc1)C(=O)c1ccccc1`, the growth was 99.8%.
The same measure for `[N-]=[N+]=Nc1ncc(-c2ccc(C(F)(F)F)cc2)c(NC2CCCCCC2)n1`: 18.4% [100 µM]; for `CC(=O)Nc1nc(C)c(C(=O)N/N=C/c2cccs2)s1`: 102%; for `COc1cc(NC(=O)CSc2nc3ccc(Cl)cc3c(=O)n2-c2ccc(F)cc2)cc(OC)c1OC`: 91.3%.
For the compound `CC(C)(C)c1cc(C[P+](c2ccc(Cl)cc2)(c2ccc(Cl)cc2)c2ccc(Cl)cc2)cc(C(C)(C)C)c1O`, the growth is 94.9%.
The result for `O=C(CCCC(=O)Nc1ccc(Cn2nnc3cc(Cl)c(Cl)cc32)cc1)Nc1ccc(CN2N=NC3C=C(Cl)C(Cl)=CC32)cc1` (stereo not given) reads 84.1%.
Take `COc1ccc(CN2C(=O)/C(=C\C(=O)c3ccc(OCCN4CCCC4)cc3)c3ccccc32)cc1`: the growth was 94.4%.
For `COc1ccc2c(c1)/C(=C1/S/C(=N/c3nnc(C)s3)NC1=O)C(=O)N2Cc1ccc(Br)cc1`, the growth is 6.08% (active).
The same measure for `COc1ccc(-n2nnnc2-c2cn[nH]c2C(F)(F)F)cc1`: 110%; for `CCOC(=O)c1cc(-c2ccc(OC)cc2)[nH]c1NNC(=O)CCOC`: 119%.
The same measure for `O=C(N/N=C/c1ccccc1Cl)c1cccc2ccccc12`: 98.9%; for `CCOC(=O)c1c(C)oc2ncnc(Nc3ccc(NC(=O)Nc4ccc(CC)cc4)cc3)c12`: 106%; for `CCOC(=O)c1c(C)oc2ncnc(Nc3ccc(C(=O)NCCc4ccccc4)cc3)c12`: 83%.
The result for `O=C(CCl)c1ccc2c(c1)CCCC2` reads 107%; that for `CCCCCCCCCCCCCCCCCC1=NCCN1CCNC(C)=O`, 50.5%; that for `CCCCCCCCCCCCc1ccc([N+](CC)(CC)CC)cc1`, 44%.
Take `O=C(Nn1cnc2ccccc21)N1CCCC1`: the growth is 117%.
The same measure for `CC[n+]1c(C)ccc2cc(C)ccc21`: 110%; for `CCCCCCCCCCCCCCCCNC(=S)N/N=C/c1ccc(O)cc1O`: 37.1%; for `COCC(=O)NNc1[nH]c(-c2ccc(OC)cc2)cc1C#N`: 117%.
`C=CN(C)S(C)(=O)=O`: the growth was 17.8%.
